Source: the supplement of paper PMC10849652
Targets with a hit are over-represented here; the source holds about 7,900 in all. About 0.6% of all pairs of compound and target were hits. Values without a mark were called inactive.

Compound: COC1=CC=C(C=C1)CN2C=CC3=C2C=C(C=C3)C(=O)NO
Test: log2 fold change, soluble protein after heating vs DMSO (PISA); higher = thermal stabilisation; K562 cells, 10 uM, 30 min; active = over 0.2 and 3.5 SD of the protein, either way, in both replicates (recomputed)
In short: (§1)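 K562 cells at 2×10^6 cells/mL were given 10 μM compound for 30 min. Aliquots then went through 3 min of heating across 48°C-58°C, were pooled, and were extracted in PBS with 0.5% NP-40 at 4°C, and the supernatant after 21,000xg for 90 min was quantified by TMTpro 16plex LC-MS/MS with channel sums equalised. Thermal stability relative to control samples, from duplicates, is given as log2 fold change.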

UniProt Q8NCE2, sequence (Q8NCE2 whole entry, looked up): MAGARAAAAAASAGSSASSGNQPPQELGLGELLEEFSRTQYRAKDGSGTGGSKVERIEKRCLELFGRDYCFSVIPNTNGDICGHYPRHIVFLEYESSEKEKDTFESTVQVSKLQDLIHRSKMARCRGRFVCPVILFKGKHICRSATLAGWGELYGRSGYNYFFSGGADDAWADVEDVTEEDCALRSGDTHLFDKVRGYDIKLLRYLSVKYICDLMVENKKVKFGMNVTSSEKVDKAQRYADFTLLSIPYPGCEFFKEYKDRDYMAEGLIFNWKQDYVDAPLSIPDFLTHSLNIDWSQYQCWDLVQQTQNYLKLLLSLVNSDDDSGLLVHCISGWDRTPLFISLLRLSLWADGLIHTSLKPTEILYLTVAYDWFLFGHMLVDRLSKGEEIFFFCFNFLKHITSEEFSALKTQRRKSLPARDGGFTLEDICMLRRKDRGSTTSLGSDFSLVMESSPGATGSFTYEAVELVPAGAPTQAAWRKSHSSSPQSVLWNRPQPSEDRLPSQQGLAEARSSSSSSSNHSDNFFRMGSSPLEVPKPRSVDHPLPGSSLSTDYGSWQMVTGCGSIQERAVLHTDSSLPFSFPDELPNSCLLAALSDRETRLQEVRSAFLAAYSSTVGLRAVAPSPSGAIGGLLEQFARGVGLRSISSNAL
UniProt O43809, sequence (O43809 whole entry, looked up): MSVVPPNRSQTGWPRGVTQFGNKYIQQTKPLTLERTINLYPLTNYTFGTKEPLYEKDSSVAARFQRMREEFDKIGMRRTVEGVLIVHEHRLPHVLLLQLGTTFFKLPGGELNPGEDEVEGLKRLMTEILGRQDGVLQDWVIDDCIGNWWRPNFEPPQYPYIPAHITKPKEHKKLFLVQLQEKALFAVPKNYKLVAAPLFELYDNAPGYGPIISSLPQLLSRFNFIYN
UniProt O60313, sequence (O60313 whole entry, looked up): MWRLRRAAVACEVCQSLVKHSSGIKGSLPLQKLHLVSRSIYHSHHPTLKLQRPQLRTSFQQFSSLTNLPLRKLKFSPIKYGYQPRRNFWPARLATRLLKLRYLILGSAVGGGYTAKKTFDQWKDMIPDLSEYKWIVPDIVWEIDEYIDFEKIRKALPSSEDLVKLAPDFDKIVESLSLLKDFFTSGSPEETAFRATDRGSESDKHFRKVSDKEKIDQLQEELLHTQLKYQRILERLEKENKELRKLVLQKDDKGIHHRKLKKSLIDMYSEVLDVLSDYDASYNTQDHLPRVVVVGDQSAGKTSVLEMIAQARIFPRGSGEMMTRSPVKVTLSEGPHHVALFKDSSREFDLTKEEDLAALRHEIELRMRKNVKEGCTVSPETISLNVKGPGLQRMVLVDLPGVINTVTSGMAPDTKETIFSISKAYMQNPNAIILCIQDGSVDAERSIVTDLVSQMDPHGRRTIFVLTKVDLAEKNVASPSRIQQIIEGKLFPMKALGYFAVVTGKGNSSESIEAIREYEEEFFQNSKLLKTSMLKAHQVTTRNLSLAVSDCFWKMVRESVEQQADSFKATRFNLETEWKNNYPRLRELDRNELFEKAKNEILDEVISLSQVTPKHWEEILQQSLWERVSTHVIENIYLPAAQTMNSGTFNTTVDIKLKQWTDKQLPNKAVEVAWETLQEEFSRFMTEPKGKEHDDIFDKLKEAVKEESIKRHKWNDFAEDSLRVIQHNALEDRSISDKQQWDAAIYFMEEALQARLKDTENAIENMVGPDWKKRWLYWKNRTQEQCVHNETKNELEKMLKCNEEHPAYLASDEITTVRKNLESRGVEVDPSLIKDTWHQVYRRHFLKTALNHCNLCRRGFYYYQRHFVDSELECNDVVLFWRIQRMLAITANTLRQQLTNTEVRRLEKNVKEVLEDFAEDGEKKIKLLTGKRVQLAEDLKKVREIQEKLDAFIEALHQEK
UniProt Q9UMY1, sequence (Q9UMY1 whole entry, looked up): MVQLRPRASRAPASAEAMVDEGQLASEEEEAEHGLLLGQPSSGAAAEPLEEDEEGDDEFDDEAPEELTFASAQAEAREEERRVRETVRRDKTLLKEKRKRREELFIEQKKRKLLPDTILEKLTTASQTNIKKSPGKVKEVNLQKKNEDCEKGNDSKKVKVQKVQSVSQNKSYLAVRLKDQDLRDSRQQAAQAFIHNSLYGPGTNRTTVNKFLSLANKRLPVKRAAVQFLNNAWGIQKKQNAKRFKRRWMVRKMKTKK
UniProt Q00013, sequence (Q00013 whole entry, looked up): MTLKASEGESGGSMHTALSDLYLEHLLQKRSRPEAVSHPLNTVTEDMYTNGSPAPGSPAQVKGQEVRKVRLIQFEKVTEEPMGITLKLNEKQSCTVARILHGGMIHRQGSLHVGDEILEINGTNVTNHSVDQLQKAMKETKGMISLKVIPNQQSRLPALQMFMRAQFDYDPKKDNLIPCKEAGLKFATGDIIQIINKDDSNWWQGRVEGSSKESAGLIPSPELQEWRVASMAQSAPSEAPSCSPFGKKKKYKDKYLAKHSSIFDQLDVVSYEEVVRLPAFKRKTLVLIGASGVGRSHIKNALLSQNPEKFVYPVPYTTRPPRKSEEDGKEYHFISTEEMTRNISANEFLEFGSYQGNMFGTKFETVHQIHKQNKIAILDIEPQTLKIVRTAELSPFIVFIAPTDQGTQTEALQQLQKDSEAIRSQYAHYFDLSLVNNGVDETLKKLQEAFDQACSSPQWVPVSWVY
UniProt P30419, sequence (P30419 whole entry, looked up): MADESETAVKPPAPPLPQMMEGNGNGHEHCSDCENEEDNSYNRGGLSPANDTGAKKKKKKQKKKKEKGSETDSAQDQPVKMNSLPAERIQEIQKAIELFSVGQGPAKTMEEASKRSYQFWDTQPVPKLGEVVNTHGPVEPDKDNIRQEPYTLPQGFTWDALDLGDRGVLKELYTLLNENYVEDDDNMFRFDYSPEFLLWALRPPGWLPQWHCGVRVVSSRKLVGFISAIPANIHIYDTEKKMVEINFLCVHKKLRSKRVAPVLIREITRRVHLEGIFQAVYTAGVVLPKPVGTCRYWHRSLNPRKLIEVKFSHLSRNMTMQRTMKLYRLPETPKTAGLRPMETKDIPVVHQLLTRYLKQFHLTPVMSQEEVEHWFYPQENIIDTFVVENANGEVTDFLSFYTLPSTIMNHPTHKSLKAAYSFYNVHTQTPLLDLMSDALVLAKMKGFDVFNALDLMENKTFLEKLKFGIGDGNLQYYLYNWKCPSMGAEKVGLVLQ
UniProt Q8TEM1, sequence (Q8TEM1 whole entry, looked up): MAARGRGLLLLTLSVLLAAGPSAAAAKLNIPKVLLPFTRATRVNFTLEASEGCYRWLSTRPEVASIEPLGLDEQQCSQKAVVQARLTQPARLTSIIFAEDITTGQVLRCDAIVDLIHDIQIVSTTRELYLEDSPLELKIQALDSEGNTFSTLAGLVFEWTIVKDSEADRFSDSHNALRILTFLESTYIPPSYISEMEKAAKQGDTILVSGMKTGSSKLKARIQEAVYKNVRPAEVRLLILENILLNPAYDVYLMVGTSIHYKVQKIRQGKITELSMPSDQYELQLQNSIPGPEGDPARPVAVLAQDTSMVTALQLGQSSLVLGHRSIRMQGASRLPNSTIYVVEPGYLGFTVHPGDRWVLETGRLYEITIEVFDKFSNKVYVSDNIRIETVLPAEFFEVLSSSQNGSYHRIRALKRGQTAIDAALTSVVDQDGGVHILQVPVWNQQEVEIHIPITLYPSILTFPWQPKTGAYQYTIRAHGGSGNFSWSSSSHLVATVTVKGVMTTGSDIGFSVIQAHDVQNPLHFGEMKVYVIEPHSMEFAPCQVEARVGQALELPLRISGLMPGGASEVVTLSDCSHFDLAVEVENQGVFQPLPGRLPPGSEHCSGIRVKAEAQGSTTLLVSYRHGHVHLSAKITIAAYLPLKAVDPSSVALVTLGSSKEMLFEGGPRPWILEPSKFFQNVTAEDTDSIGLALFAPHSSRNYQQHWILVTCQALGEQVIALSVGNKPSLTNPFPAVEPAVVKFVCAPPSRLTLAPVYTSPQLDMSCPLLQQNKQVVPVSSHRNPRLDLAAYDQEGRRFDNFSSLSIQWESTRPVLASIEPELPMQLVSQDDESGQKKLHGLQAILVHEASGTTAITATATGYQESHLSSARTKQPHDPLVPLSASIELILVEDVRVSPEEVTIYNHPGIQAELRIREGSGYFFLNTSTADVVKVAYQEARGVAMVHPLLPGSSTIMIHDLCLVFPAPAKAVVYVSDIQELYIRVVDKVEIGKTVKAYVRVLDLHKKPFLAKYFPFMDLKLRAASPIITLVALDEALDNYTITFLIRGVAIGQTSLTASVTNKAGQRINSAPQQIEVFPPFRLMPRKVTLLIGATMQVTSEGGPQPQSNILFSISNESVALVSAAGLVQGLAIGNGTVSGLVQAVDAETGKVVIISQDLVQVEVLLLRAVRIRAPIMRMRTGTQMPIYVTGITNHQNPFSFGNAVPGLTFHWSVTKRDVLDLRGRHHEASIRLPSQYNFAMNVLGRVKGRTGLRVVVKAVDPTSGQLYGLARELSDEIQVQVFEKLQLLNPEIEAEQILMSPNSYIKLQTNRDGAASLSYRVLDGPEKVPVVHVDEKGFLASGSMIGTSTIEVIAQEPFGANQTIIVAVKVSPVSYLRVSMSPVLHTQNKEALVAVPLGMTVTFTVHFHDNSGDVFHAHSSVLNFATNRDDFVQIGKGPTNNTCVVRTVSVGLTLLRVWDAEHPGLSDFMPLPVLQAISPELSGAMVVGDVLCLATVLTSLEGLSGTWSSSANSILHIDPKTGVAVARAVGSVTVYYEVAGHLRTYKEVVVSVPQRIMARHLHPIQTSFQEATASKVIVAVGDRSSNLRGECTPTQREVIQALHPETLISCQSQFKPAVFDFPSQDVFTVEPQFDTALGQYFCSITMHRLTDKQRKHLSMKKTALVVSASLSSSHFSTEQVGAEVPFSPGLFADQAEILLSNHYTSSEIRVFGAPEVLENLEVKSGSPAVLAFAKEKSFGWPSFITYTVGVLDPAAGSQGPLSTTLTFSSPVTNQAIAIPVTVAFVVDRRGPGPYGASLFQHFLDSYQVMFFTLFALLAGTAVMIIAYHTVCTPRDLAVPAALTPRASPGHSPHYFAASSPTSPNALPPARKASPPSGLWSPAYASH

Target	log2 fold change
NUDT16 (UniProt Q96DE0)	-0.033
NIBAN1 (UniProt Q9BZQ8)	0.055
NUP210 (UniProt Q8TEM1)	-0.099
NMT1 (UniProt P30419)	-0.023
MRPS35 (UniProt P82673)	0.018
OPA1 isoform 2 (UniProt O60313)	-0.01
NA, A0A096LPI6	0.008
NOL7 (UniProt Q9UMY1)	-0.089
MRPS15 (UniProt P82914)	0.041
MXRA7 (UniProt P84157)	-0.248
MPP1 (UniProt Q00013)	0.024
MTMR14 (UniProt Q8NCE2)	0.007
MRPS25 (UniProt P82663)	0.066
MMS19 isoform 8 (UniProt Q96T76)	-0.094
NUDT21 (UniProt O43809)	-0.003

Compound: CON(C)C(=O)N1N=C(c2cc(F)ccc2F)S[C@@]1(CCCN)c1ccccc1 [filanesib]
Test: as above
In short: as §1

Target	log2 fold change
NDUFB8 (UniProt O95169)	0.004
MRPS12 (UniProt O15235)	0.074
MKNK1 (UniProt Q9BUB5)	-0.108
NELFA (UniProt Q9H3P2)	0.035
MRPS2 (UniProt Q9Y399)	-0.05
MRPS16 (UniProt Q9Y3D3)	0.044
NOP56 (UniProt O00567)	0.605 (active)
MITD1 (UniProt Q8WV92)	0.004
NDUFS7 (UniProt O75251)	-0.108
NARS2 (UniProt Q96I59)	-0.196
NDUFA6 (UniProt P56556)	-0.035
NDUFA9 (UniProt Q16795)	-0.116
NMNAT1 (UniProt Q9HAN9)	0.354
NQO1 (UniProt P15559)	-0.053
OTULIN (UniProt Q96BN8)	-0.044
NDUFB7 (UniProt P17568)	-0.023
MUL1 (UniProt Q969V5)	0.042
MSTO1 (UniProt Q9BUK6)	-0.078
NSUN2 (UniProt Q08J23)	-0.002
MKRN2 (UniProt Q9H000)	0.137

Target	log2 fold change
NFE2 (UniProt Q16621)	0
MRPS9 (UniProt P82933)	0.007
NCAPH (UniProt Q15003)	0.018
NGLY1 (UniProt Q96IV0)	0.043
NUDT16 (UniProt Q96DE0)	-0.018
NIBAN1 (UniProt Q9BZQ8)	0.028
NUP210 (UniProt Q8TEM1)	-0.08
NMT1 (UniProt P30419)	-0.005
MRPS35 (UniProt P82673)	0.024
OPA1 isoform 2 (UniProt O60313)	-0.118
NA, A0A096LPI6	-0.044
NOL7 (UniProt Q9UMY1)	0.524
MRPS15 (UniProt P82914)	0.145
MXRA7 (UniProt P84157)	0.135
MPP1 (UniProt Q00013)	-0.041
MTMR14 (UniProt Q8NCE2)	0.026
MRPS25 (UniProt P82663)	0.029
MMS19 isoform 8 (UniProt Q96T76)	-0.036
NUDT21 (UniProt O43809)	0.027
